# Laboratory results taken from PubChem BioAssay (Tox21).
# Calls of active or inactive are those of the source. Calls come from the whole dose curve; as a rule, active = well fitted cell-killing curve with a large enough effect in the repeat runs; inconclusive = weak or mixed curves, or effect the other way; inactive = flat fitted curve, though single readings scatter.
# Test: qHTS assay to identify small molecule HDAC inhibitors - cell viability counter screen (AID 1259365); note: nearly all actives have a fitted effect of over 50% in size
# Settings: HCT-116 viability, CellTiter-Glo ATP luminescence, 2 h; series mostly up to 92.4 µM
# Excerpt: U.S. Tox21 Program National Center for Advancing Translational Sciences [NCATS] NIH Chemical Genomics Center [NCGC] U.S. Environmental Protection Agency [EPA] National Institutes of Environmental Health Sciences [NIEHS] National Toxicology Program [NTP] U.S. Food and Drug Administration [FDA] Tox21 Assay Overview: Histone deacetylases (HDACs) are a group of epigenetic enzymes that regulate gene expression by histone deacetylation. HDACs are capable of introducing epigenetic modifications and such aberrations contribute to the onset and progression of several human diseases, thus making HDACs a popular therapeutic target. For identifying endogenous class I/II HDAC inhibitors a homogenous, luminogenic HDAC I/II cell based assay was used to measure the relative activity of class I and II HDACs from cells. Wild type HCT-116 cells were used to screen Tox21 compound libraries for identifying class I/II HDAC inhibitors.
# Tox21 Assay Protocol Summary: HCT-116 cells were dispensed at 1,500 per well in 5uL of culture medium into white solid bottom 1536-well plates (Greiner Bio-One, Monroe, NC) using a Multidrop Combi (Thermo Scientific, Waltham, MA) dispenser. The assay plates were incubated at 37 C and 5% CO2 for an overnight, and then 23nL of compounds dissolved in DMSO and positive control were transferred using a Pintool station (Wako, San Diego, CA). The assay plates were incubated at 37C and 5% CO2 for 2hr. After compound treatment, 4uL of CellTiter-Glo reagent (Promega Corporation, Madison, WI) was added to each well of the assay plates using Flying Reagent Dispenser (FRD, Aurora Discovery, San Diego, CA) and incubated the assay plates at room temperature for 30min. The luminescence signal was quantified using a ViewLux plate reader (Perkin Elmer, Shelton, CT).
row,Compound,outcome
1,CC(N)=S,inactive
2,CSc1nc(N=[N+]=[N-])nc(NC(C)C)n1,inactive
3,CCNc1nc(NC(C)C)nc(OC)n1,inactive
4,CCOC(=O)C1(c2ccccc2)CCN(CCc2ccc(N)cc2)CC1,inactive
5,C=C(C)CN(CC)c1c([N+](=O)[O-])cc(C(F)(F)F)cc1[N+](=O)[O-],inactive
6,N#CCBr,inactive
7,[As]#[In],inactive
8,C(CCOCC1CO1)COCC1CO1 (stereo not given),inactive
9,CNC(=O)Oc1c(C(C)(C)C)cc(C)cc1C(C)(C)C,inactive
10,CN1C[C@@H](NS(=O)(=O)N(C)C)C[C@@H]2c3cccc4c3c(cn4C)C[C@H]21,inactive
11,COP(=S)(OC)Oc1ccc(S(N)(=O)=O)cc1,inactive
12,O=C(O)c1cccc(Cl)c1,inactive
13,CN(C)CCc1ccc(O)cc1,inactive
14,CN1CCN(C(=O)O[C@H]2c3nccnc3C(=O)N2c2ccc(Cl)cn2)CC1,inactive
15,[Cl][Sn]([Cl])([Cl])[Cl],inactive
16,CC(=O)CCc1ccc2c(c1)OCO2,inactive
17,CS(=O)(=O)c1cc(C(F)(F)F)ccc1C(=O)c1cnoc1C1CC1,inactive
18,CC(C(=O)c1ccccc1)N(C)C (stereo not given),inactive
19,Fc1cc(Br)ccc1CBr,inactive
20,O=C(Nc1ccccc1)c1ccccc1I,inactive

row,Compound,outcome
1,Cc1nnc2n1-c1sc(CCC(=O)N3CCOCC3)cc1C(c1ccccc1Cl)=NC2,inactive
2,C[C@]1(O)CC[C@H]2[C@@H]3CCC4=CC(=O)CC[C@]4(C)[C@@]3(F)[C@@H](O)C[C@@]21C,inactive
3,CCCSP(=O)(OCC)Oc1ccc(Br)cc1Cl (stereo not given),inactive
4,N#CC(CCc1ccc(Cl)cc1)(Cn1cncn1)c1ccccc1 (stereo not given),inactive
5,O=[N+]([O-])c1ccc(CBr)cc1,inactive
6,CCCCP(CCCC)CCCC,inactive
7,CC(C)(C)NCC(O)c1cc(Cl)c(N)c(Cl)c1 (stereo not given),inactive
8,O=C1CN=C(c2ccccc2)c2cc([N+](=O)[O-])ccc2N1,inactive
9,Cc1ncc2n1-c1ccc(Cl)cc1C(c1ccccc1F)=NC2,inactive
10,COC(=O)c1ccccc1S(=O)(=O)NC(=O)N(C)c1nc(C)nc(OC)n1,inactive
11,CN(N=O)C(N)=O,inactive
12,O=C(Oc1ccc(Br)cc1)N1CCN2CCC1CC2,inactive
13,N#CCCC#N,inactive
14,COc1ccc(C(=O)N2CCCC2=O)cc1,inactive
15,C[C@@H]1CN(C2CCC(C#N)(c3ccc(F)cc3)CC2)CC[C@]1(C(=O)O)c1ccccc1 (stereo not given in full),inactive
16,O=C(CCCN1CCC(n2c(=O)[nH]c3ccccc32)CC1)c1ccc(F)cc1,inactive
17,O=C(NCO)NCO,inactive
18,CCCCCCBr,inactive
19,CCC(C)(C)c1cc(-n2nc3ccccc3n2)c(O)c(C(C)(C)CC)c1,inactive
20,O=c1oc2ccccc2c(O)c1C1CCCc2ccccc21 (stereo not given),inactive
